# Fh CTSL1 inh – Fasciola hepatica cathepsin L1 inhibitors, primary screen, counter-screen for PFM18AAP inhibitor project, biochemical, QFRET, fluorogenic peptide substrate; recombinant F. hepatica cathepsin L1, Z-Leu-Arg-MCA fluorescence; inhibition, % at 5.96 µM; actives 0.49% (n = 300,000);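 active = inhibition above the mean of all tested compounds plus 3 SD, set per screening campaign, cut at about 17% in these data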;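 note: 0% = plate median of test compound wells and 100% = 1 µM Z-Phe-Ala-diazomethylketone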
# Rin1 Abl inh – inhibitors of Rin1-Abl protein binding, primary screen, biochemical, TR-FRET | inhibition, % at 7.35 µM | actives 0.4% (n = 360,000) | Tyrosine-protein kinase ABL1 (Homo sapiens) + Ras and Rab interactor 1 (Homo sapiens), … | AID 588664, 2011; in the data active = inhibition above about 5%, passing the limit was not always enough
# M18AAP inhibitor – PfM18AAP inhibitors, malaria aminopeptidase, primary screen, biochemical, QFRET, recombinant enzyme | M18 aspartyl aminopeptidase (Plasmodium falciparum 3D7) | H-Glu-NHMec fluorogenic cleavage | inhibition, % at 7.35 µM | actives 1.2% (n = 290,000) | AID 1822, 2009;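 active = inhibition above the campaign mean inhibition over all tested compounds plus 3 SD, cut at about 28% in these data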;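 note: 0% = plate median of test compound wells and 100% = 2 mM ZnCl2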
# Calb FLC – C. albicans growth inhibition with fluconazole, primary screen, CaCi-2 strain, Alamar Blue fluorescence. C. albicans CaCi-2 (fluconazole-resistant clinical isolate) + fluconazole, 48 h. growth inhibition, % (no concentration beside the values). actives 0.57% (n = 300,000). AID 1979, 2009;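 active = growth inhibition above about 58% in most replicates, limit read from the data, passing the limit was not always enough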;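 note: all wells also contain fluconazole at 8 µg/ml as a sub-toxic cotreatment; 0% = median of DMSO wells and 100% = median of geldanamycin control wells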
# Active calls of the source: *; . = no result given. Only some compounds are listed: those with a hit (about 2.1% of all), similar ones and a draw of the others.
SMILES,Fh CTSL1 inh,Rin1 Abl inh,M18AAP inhibitor,Calb FLC
CCOc1c(O)ccc(/C=C2\SC(=S)NC2=O)c1[N+](=O)[O-],6,0,37*,26
CCOC(=O)NN1C(=O)c2ccccc2NC1c1ccccn1 (centres undefined),5,4,30*,23
Cc1ccccc1-c1nnn(Cc2ccc(F)cc2Cl)n1,-5,-1,7,-8
O=C(NC(=S)N1CCN(C(c2ccccc2)c2ccccc2)CC1)c1ccc(S(=O)(=O)N2CCOCC2)cc1,1,-1,-6,54
O=C(c1ccccc1)c1ccc(OCC(O)CNCc2ccc(Cl)cc2)cc1 (centres undefined),1,3,-11,.
COc1ccc2nc3cc(Cl)ccc3c(Nc3cc(C(C)C)c(O)cc3C)c2c1,2,0,-3,19
Cc1cc(C)n2c(SCC(O)=C(C#N)c3nc4ccccc4[nH]3)nnc2n1,.,4,.,.
CC(=O)c1ccc(NC(=O)Nc2cccc3ccccc23)cc1,.,1,0,81*
O=C(NCc1ccco1)c1ccccc1NS(=O)(=O)c1ccc(Br)s1,-1,-2,2,108*
Cc1c[n+]([O-])cc(C)c1[N+](=O)[O-],.,0,.,.
COc1ccccc1N1CCN(C(=O)c2cc(-c3ccc(F)cc3)[nH]c2C)CC1,.,1,-8,12
COc1ccc(C(=O)NNc2ccccc2)cc1OC,1,2,5,106*
COc1cccc(N(C(=O)c2csnn2)C(C(=O)NC2CCCC2)c2ccccc2)c1 (centres undefined),-8,2,0,-7
COc1cc(C(O)c2nc(-c3ccc(F)cc3OC)cs2)ccc1F (centres undefined),.,-1,.,.
CC(=O)c1cccc(NC(=O)N2C3CCC2CC(NC(=O)Nc2ccccc2)C3)c1 (centres undefined),-5,-3,1,-39
O=C(CSCc1c(Cl)cccc1Cl)Nc1ccc2c(c1)OCO2,-1,-3,-3,-13
CCOC(=O)c1nn(-c2ccc(C)cc2)c(=O)c2c(N)scc12,17*,2,-4,-10
Cc1ccc(C)c(-n2cc[nH]c2=S)c1,-2,-2,30*,-2
CCCCN(C)C(=O)c1cccc(OC2CCN(CC(C)(C)C)CC2)c1,0,1,5,-10
CCCNC(=O)C1CCN(S(=O)(=O)c2ccc3[nH]c(=O)ccc3c2)CC1,3,2,-1,-5
CCc1nnc(NC(=O)COc2ccc(N(C)S(=O)(=O)c3ccc(C)cc3)cc2)s1,.,-1,-10,35
COc1cc2ccccc2cc1C(=O)N(CCN(C)C)c1nc2c(F)cc(F)cc2s1,4,2,-14,27
CCCn1c(N)c(C(=O)CN(C)CC(=O)Nc2c(Cl)cccc2Cl)c(=O)[nH]c1=O,.,4,.,.
NC(=S)N=Nc1c(O)cc(O)c2[nH]c(=O)ccc12,.,14*,.,.
CCc1ccccc1NC(=S)NN,1,.,-1,1
SMILES,Fh CTSL1 inh,Rin1 Abl inh,M18AAP inhibitor,Calb FLC
COc1ccc(C(=O)N/C(=C\c2ccccc2)C(=O)N2CCOCC2)cc1,0,4,0,-3
Cc1cn(C2OC(CC(=O)Oc3ccccc3)C(O)C2O)c(=O)[nH]c1=O (centres undefined),1,-1,.,-6
O=C(CS(=O)(=O)c1ccccc1)c1cc2cc(F)ccc2oc1=O,4,0,28*,42
O=C1C2CC=C(Cl)CC2C(=O)N1CCc1ccccc1 (centres undefined),44*,-6,-12,-3
CCc1ccc(CNC(=O)CCC(=O)N2Cc3cccc(OC)c3Oc3ncccc32)cc1,-4,0,6,85*
Oc1ccc(N=Cc2ccc(-c3cccs3)s2)cc1,40*,-3,11,32
Cc1nn(C)c(C)c1NC(=O)Nc1ccc(Cl)c(Cl)c1,20*,0,-15,12
O=C(O)COc1ccccc1C(Nc1cccnc1)c1cc(Cl)c2cccnc2c1O (centres undefined),.,2,9,100*
O=c1c(-c2ccc(O)cc2O)coc2cc(O)cc(O)c12,0,-1,20,0
CCOC(=O)c1c(-c2ccc(C)o2)csc1NC(=O)CSc1nnc(C)s1,2,9,-87,21
Oc1ccc(N=Cc2ccc(OCc3ccccc3)cc2)cc1,45*,-2,8,23
FC(F)(F)c1cccc(NC(=S)NCC(c2cccnc2)N2CCOCC2)c1 (centres undefined),-3,-3,-19,7
CCN(C(=O)CSc1nc2cc(S(=O)(=O)N(CC)CC)ccc2o1)C1CCS(=O)(=O)C1 (centres undefined),-6,-3,28*,-4
COc1ccccc1N1CC(C(=O)Nc2ccc(N3CCOCC3)cc2)CC1=O (centres undefined),.,4,.,.
CCNC(=O)C1(C)CCN(C(=O)c2ccc(F)cc2Cl)C1 (centres undefined),.,2,.,.
CC[n+]1c(/C=C(\C)OC)sc2ccccc21,.,3,23,.
COc1ccc2oc(=N)c(C(=O)Nc3ccccc3)cc2c1,-1,-2,6,.
Cc1ccc(C(=O)NNC(=O)c2cc3ccccc3cc2O)cc1,2,-5,20,91*
Cc1ccc2c(c1)sc(-c1ccc(N(C)C)cc1)[n+]2C,9,-5,21,90*
O=C(NNC(=O)c1ccccc1O)c1cccc(Br)c1,-4,-3,30*,22
O=C(CN1CCN(S(=O)(=O)c2ccc(Cl)cc2)CC1)N1CCCC1,.,-1,.,.
COc1cc2c(cc1OC)C(c1ccccc1OC(C)C)CC(=O)N2 (centres undefined),1,2,0,-2
CC(C)(C)NC(=O)NC(=O)CN1CCCc2ccccc21,1,-1,1,114*
Cc1ccccc1N=Cc1cccc(O)c1O,2,-1,30*,1
Cc1ccc(NC(=O)CCl)cc1S(=O)(=O)N1CCCCCC1,58*,2,5,-38
SMILES,Fh CTSL1 inh,Rin1 Abl inh,M18AAP inhibitor,Calb FLC
COc1ccccc1NS(=O)(=O)c1ccc(NC(=O)c2ccccn2)cc1,.,1,.,.
CCN1/C(=C/c2ccc3cc(C)ccc3[n+]2CC)Sc2ccccc21,5,-68,49*,.
Cc1cc(N2CCN(Cc3nc(-c4ccc(Cl)cc4)oc3C)CC2)cc(C)n1,3,0,-6,8
Cc1ccsc1C(=O)Nc1cccc(-n2cnnn2)c1,19*,-1,8,7
O=C(O)c1cc(-c2ccc(O)cc2)on1,2,1,10,100*
CCOc1ccc(C(Nc2cccnc2)c2cc(Cl)c3cccnc3c2O)cc1 (centres undefined),2,-2,0,110*
O=C(NNC(=S)NC(=O)C12CC3CC(CC(C3)C1)C2)c1ccncc1,-2,-5,-9,103*
O=C(NC(=S)NNC(=O)c1ccc(Cl)cc1Cl)c1cccnc1,-1,-1,38*,0
